Screens from PubChem BioAssay.
In the library only some 0.35% were active in any assay of this set; here they are far more common.
MBNL1 CUG block: qHTS Assay for Inhibitors of MBNL1-poly(CUG) RNA binding | hit rate 0.036% among 280,000 | Potency, µM (doses to about 57.5 µM), without a hit: at the top dose activity change, negative = inhibition, hits mostly inhibitors | Muscleblind-like protein 1 (Homo sapiens), Q9NR56 | TR-FRET MBNL1-His/biotin-(CUG)12 binding, 665/545 ratio; active = well fitted inhibition curve with a large enough effect in the signal ratio, with a control signal flat, not every such curve was filed as active; inconclusive = small, poorly fitted or top-dose-only effect, or effect the other way, or a change in a side signal; inactive = no such curve, though single readings can be large or run the other way; the % refers to the signal ratio
Target sequence (Q9NR56 whole entry, looked up): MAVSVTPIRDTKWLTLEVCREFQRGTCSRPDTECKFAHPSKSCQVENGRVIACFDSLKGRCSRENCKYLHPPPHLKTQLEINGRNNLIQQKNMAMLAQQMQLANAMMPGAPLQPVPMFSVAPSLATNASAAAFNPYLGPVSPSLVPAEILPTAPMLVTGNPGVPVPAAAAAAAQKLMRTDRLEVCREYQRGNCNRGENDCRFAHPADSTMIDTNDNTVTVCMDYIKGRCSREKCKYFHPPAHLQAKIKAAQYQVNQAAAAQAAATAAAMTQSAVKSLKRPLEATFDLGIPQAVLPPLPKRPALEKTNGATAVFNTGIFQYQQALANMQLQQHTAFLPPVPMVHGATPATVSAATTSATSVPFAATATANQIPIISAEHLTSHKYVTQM
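Inhibition of protein-RNA binding appears as loss of TR-FRET between terbium anti-His antibody on MBNL1-His and streptavidin-XL665 on biotin-(CUG)12. Activity is normalized to buffer-only and uninhibited-complex controls.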
Anesthetic bind: qHTS Assay for Identification of Novel General Anesthetics. apoferritin/1-aminoanthracene competitive binding, fluorescence. Potency, µM (highest dose often 77.5 µM), inactives show at the highest dose activity change, negative = displacement, most hits filed as inhibitors. hit rate 0.074% among 350,000. AID 485281, 2010; also: nearly all actives have a fitted effect of over 20% in size
Target sequence (P02791 2-175 limits assumed): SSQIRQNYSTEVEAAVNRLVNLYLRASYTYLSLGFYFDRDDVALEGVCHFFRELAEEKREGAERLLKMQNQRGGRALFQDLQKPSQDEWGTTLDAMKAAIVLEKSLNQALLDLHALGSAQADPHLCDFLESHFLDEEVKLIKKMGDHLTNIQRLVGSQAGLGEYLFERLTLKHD
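Probe: 1-aminoanthracene (50% saturated, PBS). Protein: horse-spleen apoferritin, 10 uM. Incubation: 10 min, room temperature. Detection: 380 nm excitation, 535 nm emission. Analysis: normalized response, four-parameter Hill.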
B2AR arrestin: qHTS assay of beta-arrestin-biased ligands of beta2-adrenergic receptor | beta-arrestin recruitment to beta2AR, cell-based reporter | hit rate 0.02% among 330,000 | Potency, µM (top dose mostly 46.1 µM), without a hit: at the top dose activation, most hits filed as activators | AID 492947, 2010 | Beta-2 adrenergic receptor (Homo sapiens), P07550;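 also: 0% = DMSO controls and full agonism = EC100 isoproterenol or metaproterenol; nearly all actives have a fitted effect of over 65% in size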
Chronic BCR inh: qHTS Assay to Find Inhibitors of Chronic Active B-Cell Receptor Signaling | ABC-DLBCL IkBa-CBG/CBR reporter, luminescence ratio, 4 h | Potency, µM (series often up to 46.1 µM), without a hit: at the highest dose activity change, negative = inhibition, most hits filed as inhibitors | hit rate 0.05% among 340,000; active = well fitted inhibition curve with a large enough effect in the signal ratio, with a control signal flat, not every such curve was filed as active; inconclusive = small, poorly fitted or top-dose-only effect, or effect the other way, or a change in a side signal; the % refers to the signal ratio;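 also: plate controls were basal doxycycline-induced cells for no effect and cells given 10 µM MG132 for full effect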
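Compounds up to 46 uM were incubated four hours with TMD8 cells whose green CBG68 luciferase is fused to IkappaBalpha; red CBR luminescence normalised the signal, and concentration-effect curves were fitted to fusion, red and ratio data.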
GLS inh: qHTS for Inhibitors of Glutaminase (GLS) | Glutaminase kidney isoform, mitochondrial (Homo sapiens), O94925 | GLS enzymatic activity, qHTS titration | Potency, µM (highest dose often 45.5 µM), inactives show top-dose activity change, negative = inhibition, hits mostly inhibitors | hit rate 0.21% among 410,000 | AID 624170, 2012
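Two-point fluorescence kinetic (t0, 30 min RT) for hKGA; glutamate detected via glutamate oxidase–HRP–Amplex Red. Substrate: 1 mM L-glutamine solution; buffer 45 mM KH2PO4, pH 8.2.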
* marks the source's active call; other numbers are inactive results; ? = inconclusive; . = no result given; ! = a repeat was not active. Unless noted, calls follow the shape of the dose curve; as a rule, active = well fitted curve in the direction sought with a large enough effect; inconclusive = small, poorly fitted or top-dose-only effect, or another doubt; inactive = no such curve, though single readings can be large; an effect the other way counts as inactive or inconclusive. Unless noted, % is scaled to controls: 0 for no effect and ±100 for the full control effect; potency is read from the fitted curve at half-maximal effect.

SMILES	MBNL1 CUG block	Anesthetic bind	B2AR arrestin	Chronic BCR inh	GLS inh
Cn1c(Oc2ccccc2)nc2c1c(=O)n(Cc1ccc(Cl)cc1Cl)c(=O)n2C	.	-8%	.	.	11µM*
NC(=O)c1ccc2nc(-c3ccc(Oc4ccc(Cl)cc4)cc3)[nH]c2c1	.	67%	.	.	.
Cc1ccc(/C=N/Nc2ccc(C(=O)O)cc2)s1	?	-10%	0%	?	0%
O=c1cc(-c2ccc(O)cc2)oc2c(O)c(O)c(O)c(O)c12	?	-6%	-1%	5%	11µM*
CCc1ccc2c(c1)C(NC(C)=O)C(=O)N2CCN1CCOCC1 (stereo unspecified)	-15%	5%	0%	-1%	5µM*
Cc1ccc(C)c(NC(=S)c2ccccn2)c1	15%	-25%	11µM*	?	11%
Cc1ccc(-n2c(-c3ccco3)n[nH]c2=S)cc1	18%	-2%	0%	15%	-10%
CCOC(=O)[C@H](CCc1ccccc1)NC(C)C(=O)N1CC2(CC1C(=O)O)SCCS2 (stereo partly specified)	.	.	.	.	-2%
CCc1nnc(NC(=O)c2nc(SCc3cccc(C)c3)ncc2Cl)s1	.	?	.	.	4%
CN(C)/C=C1/NC(=S)NC1=O	?	-7%	0%	?	10µM*
Cc1ccc(/C=C/C(=O)Nc2nc3ccccc3[nH]2)cc1	-18%	-4%	0%	7%	-6%
Cc1ccc(N/N=C(\Cc2nc3ccccc3[nH]2)c2ccccc2)cc1	-2%	-1%	0%	23µM*	5%
CC1(C)CC(=O)C(CS(=O)(=O)c2ccccc2)=C(O)C1	-2%	32µM*	0%	?	17%
CCOC(=O)c1cc(-c2ccc(OC)cc2)nn1-c1ccccc1C(=O)O	-4%	-1%	0%	-4%	11µM*
CCOC(=O)c1sc(NNC(=O)c2ccc(C)cc2)nc1C	-5%	3%	0%	?	1.3µM*
C/C(=N\NC(=S)NCc1ccccc1)c1ccc(Cl)s1	2%	4%	0%	-1%	-18%
CCCC(=O)OCCNc1cc(Sc2nccn2C)c2nonc2c1[N+](=O)[O-]	?	-16%	-2%	2.9µM*	1%
CCC(=O)Nc1cccc(-c2nc3ccccc3o2)c1	1%	4%	0%	14%	6%
COc1cc(C=NNC(=O)c2ccccc2-n2cccc2)ccc1O	.	.	0%	-12%	13µM*
CCOC(=O)c1cc(C)n(CC2CCC(C(=O)Nc3cccc(C(C)=O)c3)CC2)c1C (stereo unspecified)	.	-13%	.	.	-13%
CCOC(=O)c1cnc2ccc(OCC)cc2c1N1CCN(c2ccccc2OC)CC1	12%	-2%	0%	?	4%
Cc1ccc(N2C(=O)CC3(CC4C=CC3C4)C2=O)cc1 (stereo unspecified)	-2%	7.9µM*	0%	9%	-2%
Cc1ccc(C(=O)/C=C/C(=O)c2ccc(C)cc2)cc1	-9%	-10%	-1%	2%	2.8µM*
Fc1cccc(Cc2c(-c3ccco3)nc3ccc(Br)cn23)c1	.	.	.	.	16µM*
O=C(CCOc1ccccc1)N1CCN(c2ccc(O)cc2)CC1	-5%	-1%	0%	2%	11µM*
SMILES	MBNL1 CUG block	Anesthetic bind	B2AR arrestin	Chronic BCR inh	GLS inh
O=c1ccc(-c2ccccc2)nn1Cc1ccc(F)cc1Cl	9%	?	-1%	-2%	-4%
NCCCCC(NC(=O)C1CCCN1C(=O)C1CSSCC(N)C(=O)NC(Cc2ccccc2)C(=O)NC(Cc2ccccc2)C(=O)NC(CCC(N)=O)C(=O)NC(CC(N)=O)C(=O)N1)C(=O)NCC(N)=O (stereo unspecified)	.	.	.	.	-1%
CC1=NN(C(N)=S)C(=O)C1N=Nc1ccccc1 (stereo unspecified)	?	-2%	1.4µM*	?	3%
Cc1nc2ccccc2n1CCc1nc2c3ccccc3nc(=S)n2[nH]1	-10%	-8%	0%	-29%	-3%
CCOc1ccc(C(=O)NCCn2cc(SCC(=O)Nc3ccccc3)c3ccccc32)cc1	.	38%	.	.	12%
O=C(N/N=C/c1c[nH]c2ccccc12)c1cccc(O)c1	16%	-10%	0%	?	0%
N[C@@H](C(=O)N[C@@H]1C(=O)N2C(C(=O)O)=C(Cl)CS[C@H]12)c1ccccc1	28%	7%	-1%	2%	11µM*!
Cc1ccccc1Cn1nnc2sc3c(c2c1=O)CCCC3	.	?	.	.	-16%
CN(Cc1ccco1)c1ncnc2ccc(-c3ccc4c(ccn4C)c3)cc12	.	.	-1%	6.5µM*	7%
Cc1cc(O)c2c(c1O)C(=O)c1c(O)cc(C)c(O)c1C2=O	.	6%	.	.	.
Cc1n[nH]c(=S)n(NC(=O)/C=C/C(=O)Nn2c(=S)[nH]nc(C)c2=O)c1=O	?	0%	0%	7%	11µM*
O=C1/C(=C\c2ccc(O)c(O)c2)N=C2CCCCCN12	?	-5%	0%	?	2.5µM*
COc1cc([C@@H]2OC[C@@H]3[C@H]2CO[C@@H]3c2ccc3c(c2)OCO3)ccc1O	.	.	-2%	-3%	19%
O=C1S/C(=C\c2ccc(O)c([N+](=O)[O-])c2)C(=O)N1c1ccccc1Cl	?	13µM*	0%	?	13%
Cc1cccc(-c2ccc3ncnc(N(C)Cc4ccco4)c3c2)c1	.	.	0%	?	.
O=C(c1sc2cc(F)ccc2c1Cl)N1CCN(c2cccc(Cl)c2)CC1	-8%	-6%	0%	9%	1%
CCOc1ccc(CN2C(=O)c3ccccc3Sc3ccc(C(=O)OC)cc32)cc1	.	-7%	.	-11%	-3%
CCCCCC1Nc2cc(C(F)(F)F)c(S(N)(=O)=O)cc2S(=O)(=O)N1 (stereo unspecified)	.	.	.	.	1%
NNC(=O)c1cc2sccc2s1	0%	-16%	0%	18µM*	9%
CCOC(=O)c1ccc(N=c2ssnc2Cl)cc1	-15%	-15%	0%	-19%	13µM*
COc1ccc2[nH]c3c(=O)n(Cc4ccc(C(=O)N5CCCCCC5)cc4)c(=S)[nH]c3c2c1	6%	-14%	0%	-7%	-27%
